PubChem BioAssay (NCATS)
Several values for one entry are separate records, joined by “and”; a condition that tells them apart may be missing. Equal values may be shown once. Results filed as inconclusive are left out. Activity calls are given as the source filed them. Unless noted, calls come from the whole dose curve; as a rule, active = well fitted curve in the direction sought with a large enough effect; inconclusive = small, poorly fitted or top-dose-only effect, or another doubt; inactive = no such curve, though single readings can be large; an effect the other way counts as inactive or inconclusive.

What was measured:
[1] = molecular target: Tyrosine-protein kinase Yes (Homo sapiens) (UniProt P07947); assay: qHTS for small molecule inhibitors of Yes1 kinase: Primary Screen (AID 686947); note: nearly all actives have a fitted effect of over 60% in size; note: potency is the fitted concentration of half-maximal effect
Sequence of Tyrosine-protein kinase Yes (Homo sapiens) (P07947 whole entry, looked up): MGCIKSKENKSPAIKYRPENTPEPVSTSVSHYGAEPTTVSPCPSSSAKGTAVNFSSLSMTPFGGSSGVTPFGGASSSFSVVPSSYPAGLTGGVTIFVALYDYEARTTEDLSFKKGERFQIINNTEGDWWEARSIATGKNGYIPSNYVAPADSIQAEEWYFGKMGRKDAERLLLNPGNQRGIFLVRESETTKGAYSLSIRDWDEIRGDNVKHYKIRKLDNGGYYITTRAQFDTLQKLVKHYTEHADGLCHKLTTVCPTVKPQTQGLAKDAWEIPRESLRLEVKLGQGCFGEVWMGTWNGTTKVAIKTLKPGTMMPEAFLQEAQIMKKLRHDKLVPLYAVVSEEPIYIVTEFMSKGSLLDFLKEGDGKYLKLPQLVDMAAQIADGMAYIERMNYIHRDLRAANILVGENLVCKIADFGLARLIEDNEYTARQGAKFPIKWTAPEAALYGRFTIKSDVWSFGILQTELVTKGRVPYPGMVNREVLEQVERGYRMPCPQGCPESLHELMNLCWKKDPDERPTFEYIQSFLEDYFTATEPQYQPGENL
Outline: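 In this qHTS format, inhibition is expressed relative to DMSO controls with enzyme (maximum) and without enzyme (minimum). The 60 min room-temperature reaction uses 0.1 mM ATP, with ADP detected by luminescence.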

[2] = qHTS for small molecule inhibitors of Yes1 kinase: Counter Assay (AID 686950);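 note: no kinase present so only ADP-Glo detection of a fixed ADP amount is tested; luminescence from ADP-Glo reporting ADP in a fixed ATP and ADP mixture; 0% = DMSO wells with ATP plus ADP and -100% = ATP-only wells without ADP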
Outline: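 No kinase present; 0.08 mM ATP + 0.02 mM ADP in 50 mM Tris pH 7.5, 10 mM MgCl2, 150 mM NaCl, 1 mM DTT; 20 min compound preincubation, 60 min RT, ADP-Glo luminescence, normalized to ATP/ADP (max) and ATP-only (min).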

[3] = qHTS profiling for inhibitors of Plasmodium falciparum (3D7) proliferation (AID 743322; call rule not given here;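 note: infected erythrocytes exposed to compound for 72 h before lysis; 100% = DMSO vehicle wells and 0% = 0.29 µM artemisinin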); conditions: P. falciparum 3D7 proliferation; at 28.7 µM (top of the series) unless noted
Outline: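 Parasite DNA was quantified by SYBR Green I fluorescence (ex 485, em 535 nm) after overnight lysis in saponin/Triton buffer at room temperature. Cultures at 0.3% parasitemia and 2.5% hematocrit were first exposed to compound for 72 h at 37 C; signals were normalised to artemisinin (0.29 uM) and vehicle wells.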

[4] = qHTS profiling for inhibitors of Plasmodium falciparum (DD2) proliferation (AID 743323; call rule not given here); conditions: lower = more inhibition; at 28.7 µM (top of the series) unless noted
Outline: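 SYBR Green fluorescence (ex 485, em 535 nm) of lysed cultures gives parasite DNA content; wells normalized to artemisinin (0.29 uM) and DMSO controls. Infected red cells: 0.3% parasitemia, 2.5% hematocrit, 72 h, 37 C.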

[5] = qHTS Assay for Identifying Gametocytocidal Compounds (AID 743244); note: potency is the fitted concentration of half-maximal effect;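 for max response: % is set by controls: 0 for no effect and ±100 for the full control effect; actives lower the fluorescent signal which means gametocytes are killed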; conditions: P. falciparum 3D7 stage III-V gametocytes, alamarBlue, 72 h; max response: stronger effect = lower value
Outline: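 Stage III–V gametocytes of P. falciparum 3D7 were seeded at 20,000 cells/well onto pre-dispensed compounds. After 72 h, 37 °C, 5% CO2, alamarBlue was added for another 24 h.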

Structure (SMILES) | Potency [1] | outcome [2] | remaining parasite growth % (stronger effect = lower value) [3] | activity, percent of control [4] | max response [5] | Potency [5]
NC(=O)c1ccc(-c2nc(-c3ccc4c(c3)OCO4)c(-c3ccccn3)[nH]2)cc1 | inactive | inactive | 82.3% | 88.1% |  | 
CC[C@@H](C)[C@H](NC(=O)[C@H](CC1CCCCC1)NC(=O)c1ccno1)C(=O)N1CCC2(CCc3ccccc32)CC1 | inactive | inactive | -1.46% | -0.289% |  | 
Cc1cnc(Nc2ccc(OCCN3CCCC3)cc2)nc1Nc1cccc(S(=O)(=O)NC(C)(C)C)c1 | inactive | inactive | 1.03% | 52.4% |  | 
NC(=O)c1ccc(-c2nc(-c3ccc4c(c3)OCCO4)c(-c3ccccn3)[nH]2)cc1 | inactive | inactive | 15.5% | 4.9% |  | 
COc1cc(Oc2ccnc3cc(OC)c(OC)cc23)ccc1NC(=O)NC(C)c1nccs1 (stereo not drawn) |  | inactive | 69.7% | 56.8% | 6.55% (inactive) | 
CS(=O)(=O)c1cccc(CNc2nc(Nc3ccc4c(c3)CCC(=O)N4)ncc2C(F)(F)F)c1 | 972 nM (active) | inactive | 106% | 108% |  | 
CCC(C)(C)C(=O)O[C@H]1C[C@@H](C)C=C2C=C[C@H](C)[C@H](CC[C@@H]3C[C@@H](O)CC(=O)O3)[C@H]21 | inactive | inactive | 116% [at 9.63 µM] | 96.4% [at 9.63 µM] | 5.81% (inactive) | 
CC(C)c1onc(-c2c(Cl)cccc2Cl)c1COc1ccc(/C=C/c2cccc(C(=O)O)c2)c(Cl)c1 |  | inactive | 28.5% | 74.9% | 14.5% (inactive) | 
NC(=O)C1CCCc2c1[nH]c1ccc(Cl)cc21 (stereo not drawn) |  | inactive | 100% | 94.6% | 9.85% (inactive) | 
Cc1c(CCOc2ccc(C(=O)O)cc2)c2cc(Cl)ccc2n1C(c1ccccc1)c1ccccc1 |  | inactive | 84.7% | 81.3% | 6.58% (inactive) | 
CCCc1nc2c(C)cc(-c3nc4ccccc4n3C)cc2n1Cc1ccc(-c2ccccc2C(=O)O)cc1 | inactive | inactive | 103% | 94% |  | 
Nc1nc2[nH]cc(CCc3ccc(C(=O)N[C@@H](CCC(=O)O)C(=O)O)cc3)c2c(=O)[nH]1 |  | inactive | 14.6% | 10.6% | 97.2% (inactive) and -5.73% (inactive) | 
O=C(Nc1cccnc1)N1CCC(Cc2cccc(Oc3ccc(C(F)(F)F)cn3)c2)CC1 | inactive | inactive | 8.79% | 24.9% | -7.98% (inactive) | 
Cc1c(CN2CCN(C(=O)C(C)C)CC2)sc2c(N3CCOCC3)nc(-c3cnc(N)nc3)nc12 | 244 nM (active) | inactive | 12.2% | 23.2% |  | 
CCc1cc(Nc2nccc(-c3c(-c4ccc(OC)c(C(=O)Nc5c(F)cccc5F)c4)nc4ccccn34)n2)c(OC)cc1N1CCC(N2CCN(S(C)(=O)=O)CC2)CC1 |  | inactive | -0.479% | 0.369% |  | 3720 nM (active)
CN[C@@H](C)C(=O)N[C@H]1CCCC[C@H]2CC[C@@H](C(=O)N[C@@H](c3ccccc3)c3cn(CCCCc4ccc(CCCCn5cc([C@@H](NC(=O)[C@@H]6CC[C@@H]7CCCC[C@H](NC(=O)[C@H](C)NC)C(=O)N76)c6ccccc6)nn5)cc4)nn3)N2C1=O | inactive | inactive | -0.81% | 0.253% |  | 
CCN(CC)CCCC(C)Nc1nc(C)cc(Nc2ccc3nc(C)cc(N)c3c2)n1 (stereo not drawn) | inactive | inactive | 29.9% | 17.1% |  | 
Clc1ccc(Nc2nnc(Cc3ccncc3)c3ccccc23)cc1 |  | inactive | -0.114% | 2.71% | -0.822% (inactive) and -17.1% (inactive) | 
Cc1cc2c(F)c(Oc3ncnn4cc(OC[C@@H](C)O)c(C)c34)ccc2[nH]1 |  | inactive | 101% | 101% | -5% (inactive) | 
